Results on 55 compounds are retold here after paper PMC4336329 (PLoS ONE, 2015).

The whole screen tested about 310,000 compounds, of which about 14,000 (4.5%) showed an effect of 50% or more. Effects have a minus sign here. Only a selection was taken, and strong results are over-represented in it overall.
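Further: peak tail current of the secondary pulse compared with the same well before compound.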

Chain of human ether-à-go-go-related gene (hERG) potassium channel (Q12809 whole entry, looked up): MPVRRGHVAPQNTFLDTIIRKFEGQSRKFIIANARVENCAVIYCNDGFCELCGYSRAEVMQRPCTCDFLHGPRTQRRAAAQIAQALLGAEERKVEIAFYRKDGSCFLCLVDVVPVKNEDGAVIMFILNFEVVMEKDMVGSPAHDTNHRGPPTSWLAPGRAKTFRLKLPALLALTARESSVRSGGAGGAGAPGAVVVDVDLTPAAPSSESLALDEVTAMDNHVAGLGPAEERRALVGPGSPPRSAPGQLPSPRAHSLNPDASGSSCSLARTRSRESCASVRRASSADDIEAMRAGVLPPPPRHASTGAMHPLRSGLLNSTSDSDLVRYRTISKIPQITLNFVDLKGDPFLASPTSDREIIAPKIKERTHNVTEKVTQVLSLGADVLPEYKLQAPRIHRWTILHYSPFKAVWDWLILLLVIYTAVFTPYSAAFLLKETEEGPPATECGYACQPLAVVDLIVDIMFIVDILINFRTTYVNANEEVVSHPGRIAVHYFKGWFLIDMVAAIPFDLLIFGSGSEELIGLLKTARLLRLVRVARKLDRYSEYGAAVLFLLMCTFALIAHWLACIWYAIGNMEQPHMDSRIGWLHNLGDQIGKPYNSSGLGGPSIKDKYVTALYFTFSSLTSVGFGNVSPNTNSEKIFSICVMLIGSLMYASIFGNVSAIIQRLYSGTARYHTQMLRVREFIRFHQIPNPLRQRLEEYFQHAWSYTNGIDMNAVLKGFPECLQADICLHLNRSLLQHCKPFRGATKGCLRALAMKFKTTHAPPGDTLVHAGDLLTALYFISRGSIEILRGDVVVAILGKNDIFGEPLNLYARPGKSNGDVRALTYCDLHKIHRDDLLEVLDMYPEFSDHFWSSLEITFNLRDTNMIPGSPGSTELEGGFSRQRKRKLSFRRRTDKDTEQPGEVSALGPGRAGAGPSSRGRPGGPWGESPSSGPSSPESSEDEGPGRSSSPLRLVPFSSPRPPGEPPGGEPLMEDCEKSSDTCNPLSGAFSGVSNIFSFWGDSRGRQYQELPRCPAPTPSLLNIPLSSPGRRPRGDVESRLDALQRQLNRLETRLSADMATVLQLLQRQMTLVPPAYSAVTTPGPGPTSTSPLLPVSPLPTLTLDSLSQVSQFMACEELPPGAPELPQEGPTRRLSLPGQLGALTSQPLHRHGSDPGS

In this experiment the target is human ether-à-go-go-related gene (hERG) potassium channel (human, UniProt Q12809). Put plainly: primary screen, population patch clamp on CHO cells stably expressing hERG; higher = less effect of the substance. The procedure:
Briefly, Chinese hamster ovary (CHO) cells stably expressing the hERG channel were dislodged from tissue culture flasks and dispensed into PPC plates. […] During the recording, background leak currents were estimated by a 100 ms step to -80 mV from an initial holding potential of -70 mV and subtracted from the subsequent current measurement. The campaign was conducted in two phases using slight differences in recording protocol. In the first phase, the initial voltage pulse used a 100 ms step to -30 mV from a holding potential of -70 mV, a 2 s conditioning step to +25 mV, and a 2 s test step to -30 mV. During the second phase of the screen, the potential during the conditioning step was raised to +45 mV. In both phases of the campaign, a secondary voltage pulse was applied using the same parameters as the second phase initial pulse. The initial and secondary pulses were applied in the absence of compound, and upon application of 1 μM and 10 μM test concentrations. […]
Take `CN(C)CCN(C(=O)c1ccc(C(=O)c2ccccc2)cc1)c1nc2cc3c(cc2s1)OCCO3.Cl`: the “hERG current change (%, negative = inhibition) at 10uM” value is reported as -12.4%.
Consider `NS(=O)(=O)c1ccc(N/N=C/c2ccc[nH]2)c([N+](=O)[O-])c1`, for which the “hERG current change (%, negative = inhibition) at 10uM” value was 0.228%.
To `Cc1onc(-c2ccccc2Cl)c1C(=O)Nc1ccc(-c2cn3cccnc3n2)cc1` belongs 26%.
To `C=CCOC(=O)C1=C[C@H](c2cn(C(C)=O)c3ccccc23)C[C@H](OCc2ccc(CO)cc2)O1` belongs -9.82%.
`O=C(NCCCN1CCOCC1)c1cccc(S(=O)(=O)N2CCOCC2)c1`: the “hERG current change (%, negative = inhibition) at 10uM” value is 8.97%.
To `O=C(Nc1ccc2nc3n(c(=O)c2c1)CCCC3)c1cccc(F)c1` belongs -43.9%; to `O=C(COC(=O)c1cccc(S(=O)(=O)NCc2ccccc2)c1)NCC1CCCO1` (stereo not shown), 3.36%.
For the compound `Cc1ccc(-n2nnnc2Sc2nc([N+](=O)[O-])nn2C)c(C)c1`, the “hERG current change (%, negative = inhibition) at 10uM” value is recorded as -27.6%.
To `CC1=NS(=O)(=O)c2cc(Cl)ccc2N1` belongs -2.63%.
On to `COc1ccc(S(=O)(=O)N2CCCC(C(=O)N3CCOCC3)C2)cc1Cl` (stereo not shown), for which the “hERG current change (%, negative = inhibition) at 10uM” value turned out to be -14%.
On to `Cl.NC(=NCCc1ccccc1)c1cccc([N+](=O)[O-])c1`, for which the “hERG current change (%, negative = inhibition) at 10uM” value is given as -57.7%.
In the case of `Cn1cccc1CC(=O)NNC(=S)NC(=O)c1ccccc1Br` it was 13.1%.
To `CCn1nc(C)c(NS(=O)(=O)c2ccc(C)cc2)c1C` belongs -0.126%.
Turning to `CCc1nn(-c2cc(Oc3cccc4ccccc34)nc(-c3ccccc3)n2)c(N)c1C#N`, the “hERG current change (%, negative = inhibition) at 10uM” value is 23.3%.
In the case of `CCN(CC(=O)Nc1c(F)cccc1F)C(=O)CCOc1ccc(C)cc1` it was -2.71%.
In the case of `CCN(CCCNC(=O)CN1C(=O)COc2ccccc21)c1cccc(C)c1` it was -11.3%.
To `N#Cc1ccc(N2CCN(C(=O)c3cccs3)CC2)c(F)c1` belongs -55.7%; to `O=C(CSc1nncn1-c1cccnc1)Nc1cccc(C(F)(F)F)c1`, -57.7%; to `COc1ccccc1CNC(=O)COC(=O)c1cc([N+](=O)[O-])ccc1N1CCOCC1`, -48.9%.
For the compound `COc1cc(SC)ccc1C(=O)N1CCCCCC1`, the “hERG current change (%, negative = inhibition) at 10uM” value is reported as 17.3%.
To `O=C(COc1ccc2c3c(c(=O)oc2c1)CCC3)NC(Cc1ccc(Cl)cc1)C(=O)O` (stereo not shown) belongs 3.55%.
To `COc1cccc(NCc2nnc(SCC(=O)NC3CCS(=O)(=O)C3)n2C2CCCCC2)c1` (stereo not shown) belongs 12.7%; to `CCN(CC)S(=O)(=O)c1ccc2c(c1)nc(SCC(=O)N1CCCCCC1)n2-c1ccc(OC)cc1`, -21%; to `O=C(Nc1ccc(S(=O)(=O)Nc2ncccn2)cc1)c1cccc(S(=O)(=O)N2CCCC2)c1`, -4.1%.
Take `O=C(NC1CCN(Cc2ccccc2Cl)CC1)c1ccccc1`: the “hERG current change (%, negative = inhibition) at 10uM” value is recorded as -65.2%.
To `Oc1ccccc1OCc1nc2ccccc2s1` belongs -13.7%.
To `O=S(=O)(c1ccc(N2CCN(Cc3ccc4c(c3)OCO4)CC2)nc1)N1CCOCC1` belongs -32.1%.
In the case of `CCOC(=O)N1CCN(C(=O)C2CCN(Cc3cccc(OCc4ccccc4)c3)CC2)CC1.O=C(O)C(=O)O` it was -58.4%; in that of `Cc1cc(C)nc(N2CCN(c3ccc(F)cc3)CC2)n1`, 13.2%; in that of `CCOC(=O)c1c(NCC2CCCO2)c2ccccc2[nH]c1=O` (stereo not shown), 0.695%.
Turning to `CCn1c(SCC(=O)Nc2ccc(C(C)=O)cc2)nc2c([nH]c3ccccc32)c1=O`, the “hERG current change (%, negative = inhibition) at 10uM” value was 5.85%.
In the case of `CSc1ccccc1NC(=O)Cc1ccc(Br)cc1` it was -10.2%; in that of `Cc1ccc(C(=O)C2CN(C)CC2C(=O)c2ccc(C)cc2)cc1` (stereo not shown), -57%.
In the case of `CCN(Cc1cc2ccccc2[nH]c1=O)C(=O)c1cccc([N+](=O)[O-])c1` it was -21.8%; in that of `Cc1ccccc1-n1c(Cc2cccs2)n[nH]c1=S`, 14.3%.
To `O=C(CN(c1ccccc1)S(=O)(=O)c1ccccc1[N+](=O)[O-])Nc1ccccc1C(=O)N1CCOCC1` belongs 3.76%.
As to `Cc1ccc(C)c(COC(=O)c2cc([N+](=O)[O-])ccc2N2CCOCC2)c1`, the “hERG current change (%, negative = inhibition) at 10uM” value is reported as 5.73%.
In the case of `CCc1cc(=O)oc2c(C)c(OCC(=O)N3C[C@H]4C[C@@H](C3)c3cccc(=O)n3C4)ccc12` it was 5.08%; in that of `CCCCC(=O)N1CCN(c2nc3ccc(OCC)cc3s2)CC1`, -35.5%.
Turning to `Cc1oc(-c2cccc(Cl)c2)nc1CN(C)C1CCOC1` (stereo not shown), the “hERG current change (%, negative = inhibition) at 10uM” value was 0.385%.
For `CCn1c(N2CCN(C(=O)/C=C/c3ccccc3)CC2)nc2ccccc21`, the “hERG current change (%, negative = inhibition) at 10uM” value was -80.8%.
In the case of `C1CCN(c2nc(N3CCCCC3)nc(N3CCNCC3)n2)CC1` it was -7.81%; in that of `O=C(COC(=O)c1ccccc1C(=O)c1ccc(Cl)cc1)NCCc1ccccc1`, -18.7%.
To `FC(F)(F)c1cccc(-c2nnc3ccc(C(F)(F)F)cn23)c1` belongs -65.2%; to `CCOc1ccccc1CN1CCNC(=O)C1CC(=O)NCc1nccn1CC` (stereo not shown), 18.8%.
In the case of `N#Cc1c(-c2ccco2)cc(C2CC2)nc1SCC(=O)c1ccccc1` it was 17.4%; in that of `CCCN(CC(=O)Nc1ccccc1OC)C(=O)CCNC(=O)c1ccccc1OC`, -2.16%; in that of `O=C(CN1CCN(Cc2ccccc2)CC1)Nc1nc2ccccc2s1`, -68.2%.
Regarding `N#Cc1c(N)n[nH]c1Cc1cccc2ccccc12`, the “hERG current change (%, negative = inhibition) at 10uM” value was 12.3%.
In the case of `COc1ccc(OCCC(=O)OCC(=O)NC(=O)NC2CCCCC2)cc1` it was 13.2%.
In the case of `Cc1c(C)n(CCCN(C)C)c2ncnc(Nc3ccccc3)c12` it was -29.3%; in that of `CC(O)C(=O)N/N=C/c1ccccc1C(=O)O` (stereo not shown), 14%; in that of `O=C1C2=C(C(c3ccccc3)=NCCN2)C(c2cccc([N+](=O)[O-])c2)N1c1ccccc1` (stereo not shown), -21.3%.
In the case of `Cc1cc(N2CCN(C(=O)c3ccco3)CC2)n2ncnc2n1` it was -30.3%.
In the case of `O=C(NN1C(=O)c2cc(Br)ccc2NC1c1ccccc1Cl)c1ccncc1` (stereo not shown), the “hERG current change (%, negative = inhibition) at 10uM” value was 8.83%.
